This passage reports activation results from PubChem BioAssay AID687014 (The Scripps Research Institute Molecular Screening Center, 2013).

Hit rate of the full screen: of about 370,000 compounds, about 6,800 (1.8%) were called active.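 How the source made its calls: active means activation above a cutoff set at the mean of all screened compounds plus 3 SD (cut at about 10% in these data); inactive means the rest.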 The full list was thinned out, with actives kept by preference.

This assay concerns Nuclear hormone receptor DAF-12 (Heterodera glycines), GAL4 fusion. Put plainly: hgDAF-12 GAL4 fusion reporter activation – cell-based, luminescence, HEK293, UAS-luciferase, primary screen (AID 687014).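 Further: 0% = DMSO wells and 100% = sodium butyrate wells.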 To be noted: HEK293 GAL4-hgDAF12 UAS-luciferase reporter, agonist luminescence; at 6.8 µM; hits give high values; normalized to butyrate control.
On to `CCCCCCCCN1C(=O)[C@@H](CC(=O)NCc2ccccc2)C[C@@]2(C(=O)OC)C1=C[C@H](C(C)(C)C)O[C@@H]2C`, for which the activation is -1.53% (inactive).

For the compound `O=C(NCC1CC1)c1onc(CSc2ccccc2)c1C(=O)NCC1CC1`, the activation is 1.09% (inactive).

`CCN(CC)S(=O)(=O)c1cccc(NC(=O)c2ccc(S(=O)(=O)N3CCCC3)cc2)c1`: the activation was -4.53% (inactive).

As to `COc1cc(/C=N/O)ccc1OCc1ccc([N+](=O)[O-])cc1`, the activation is 19.8% (active).

Turning to `COc1ccc(CN2C[C@H]3CON(C)[C@H]3C[C@H]2c2ccc(-c3cccc(F)c3)cc2)cc1`, the activation was -1.7% (inactive).

As for `COc1ccc(OCc2cc(C(=O)N3CCCC3)no2)c2ccccc12`, the activation is 7.54% (inactive).

On to `Cc1cc(N=Nc2ccc3ccccc3c2)ccc1O`, for which the activation was 15.6% (active).

For the compound `CCOC(=O)[C@]12CCCC3=C1N(CCC3)C(=O)[C@@H](CC(=O)N1CCSCC1)C2`, the activation is -0.16% (inactive).

Turning to `CCn1c(SCCC(C)C)nnc1-c1c[nH]c2ccccc12`, the activation was -2.13% (inactive).

As to `CC(C)c1ccc(/C=C2\NC(=O)NC2=O)cc1`, the activation was 1.14% (inactive).

In the case of `Cc1ccc(NNC(=O)C2CCC2)cc1C`, the activation was 1.26% (inactive).

Take `CCOC(=O)N1CCN(C(=O)C[C@H]2C[C@@]3(C(=O)OC)C(=C[C@H](C4CCCC4)O[C@@H]3C)N(Cc3ccccc3)C2=O)CC1`: the activation is -1.3% (inactive).

Turning to `CC(CCN1CCC(C(O)(c2ccccc2)c2ccccc2)CC1)Oc1ccc(C(F)(F)F)cc1` (stereo not given), the activation is 0.45% (inactive).

Regarding `O=C(Nc1ccc2nc3n(c(=O)c2c1)CCCC3)c1ccc(Cl)nc1`, the activation was 1.23% (inactive).

On to `CC[C@H](C)[C@H]1CNC(=O)C(=O)N1CC1CCN(CCc2ccc(OC)c(OC)c2)CC1`, for which the activation is -1.21% (inactive).

As to `COc1ccc(N(CC(=O)NC(C)(C)C)C(=O)c2ccco2)cc1`, the activation was 0.5% (inactive).

Consider `O=C(CCS(=O)(=O)c1cccc2nsnc12)N1CCN(c2ccccc2F)CC1`, for which the activation was 0.1% (inactive).

On to `COc1ccc(NC(=O)Nc2ccc3nsnc3c2)cc1`, for which the activation was 15.7% (active).

For the compound `CCC(CO)Nc1cccc2c1S(=O)(=O)N(Cc1cn(Cc3ccccc3C(F)(F)F)nn1)Cc1ccccc1O2` (stereo not given), the activation was 0.2% (inactive).

As for `CC(=O)c1ccc(N2CCN(CC(O)c3ccccc3)CC2)cc1` (stereo not given), the activation was -0.45% (inactive).

Regarding `O=C1NC[C@@H](Cc2ccc(O)cc2)N(CCc2cccc(F)c2)C1=O`, the activation is 18.6% (active).

In the case of `COc1ccccc1CCNS(=O)(=O)c1cc2c3c(c1)C(C)C(=O)N3CCC2` (stereo not given), the activation is -1.65% (inactive).

Regarding `COc1ccc(C2CC(c3ccccc3)=NN2C(=O)c2ccc(Cl)c([N+](=O)[O-])c2)cc1` (stereo not given), the activation was -2.91% (inactive).

As to `Cc1ccc(-c2nnc(-n3nnc4ccccc43)c3ccccc23)cc1`, the activation is 0.07% (inactive).

With `CCC(C(=O)NC(C)(C)C)n1c(-c2ccccc2)nc2ccccc21` (stereo not given), the activation is 0.22% (inactive).

Regarding `O=C(CSc1nc2ccccc2o1)N/N=C/c1ccccc1C(=O)O`, the activation is 1.68% (inactive).

Turning to `Cc1nn(-c2ccccc2)c2c1C(c1cccc([N+](=O)[O-])c1)N(c1ccccc1)C(=O)N2` (stereo not given), the activation was 2.5% (inactive).

Take `Cc1ccc(C(=O)C(=S)N2CCOCC2)cc1`: the activation was 3.06% (inactive).

Regarding `CCN(CC)C(=O)CSc1nc2ccccc2o1`, the activation is 4.9% (inactive).

On to `CN(C)Cc1cn(-c2ccc(-c3noc4c3C(=O)N(CC(=O)N3CCOCC3)CC4)cc2)nn1`, for which the activation is -1.17% (inactive).

Consider `O=c1oc(/C=C/c2ccccc2)nc2ccccc12`, for which the activation was 16% (active).

For `COc1cccc(/C=C2\CC3(OC(C)=O)CCCN2C3)c1` (stereo not given), the activation is 1.14% (inactive).

Turning to `O=C(Nc1ncccc1O)c1ccc(S(=O)(=O)N2CCCCCC2)cc1`, the activation was 10.7% (active).

On to `CCCCOCCCNC(=O)C[C@H]1C[C@@]2(C(=O)OC)C(=C[C@H](C(C)(C)C)O[C@@H]2C)N(CCc2ccc(OC)c(OC)c2)C1=O`, for which the activation was -0.02% (inactive).

As for `C=CCn1cc(C(=O)NCc2ccc(Cl)cc2)c(=O)c2cc(S(=O)(=O)N(CC)CC)ccc21`, the activation is 0.3% (inactive).

In the case of `CC(C)=CCN1CCN(Cc2ccc(Oc3ncccn3)cc2)CC1CCO` (stereo not given), the activation is 3.6% (inactive).

As for `Cc1cc(F)ccc1N1CCC(N2CCN(C)C(CCO)C2)CC1` (stereo not given), the activation is 1.51% (inactive).

Consider `Cc1cc(C)c(S(=O)(=O)N2CCC(C(=O)OCc3c(C)noc3C)CC2)c(C)c1`, for which the activation was 1.53% (inactive).

Take `O=C(Nn1c(SCc2ccc([N+](=O)[O-])cc2)nc2ccccc2c1=O)c1ccc(F)cc1`: the activation was 16.4% (active).

Consider `Fc1ccccc1OCCSc1nc2ccccc2o1`, for which the activation was 3.51% (inactive).

Consider `CN(CCc1ccccc1)C(=O)Cn1nc(-c2ccccc2)ccc1=O`, for which the activation is 1.22% (inactive).

Consider `O=C(c1cnn2ccccc12)N1CCc2ccccc21`, for which the activation was 16.5% (active).

`O=C(Nc1ccc(Br)cn1)c1ccc([N+](=O)[O-])cc1Cl`: the activation was 11.7% (active).

With `Cc1ccc(OCc2nc3ccccc3n2C)cc1`, the activation was 13.2% (active).

For the compound `COc1ccc(CCNC(=O)NS(=O)(=O)c2ccc(C)cc2)cc1OC`, the activation is -1.2% (inactive).

With `COC(=O)c1ccc(N2CCOCC2)c(NC(=O)c2ccc3c(c2)OCCO3)c1`, the activation was 0.79% (inactive).

Regarding `CN(C)C(=O)c1ccc(NC(=O)COC(=O)c2cc3c(s2)CCCCC3)cc1`, the activation is 2.42% (inactive).

In the case of `COc1cccc(CNC(=O)[C@H]2CCCN2C(=O)[C@H]2CCCN2C(=O)c2ccc(F)cc2)c1`, the activation is -0.01% (inactive).

For `Cc1c(C(=O)Nc2ccccn2)oc2ccc(Br)cc12`, the activation is 11.2% (active).

For `O=S1(=O)c2ccc(Br)cc2OC[C@H](Cc2ccccc2)N1Cc1cn(Cc2ccccc2)nn1`, the activation was -1.13% (inactive).

With `O=C(Oc1cccc(NC2=NS(=O)(=O)c3ccccc32)c1)c1ccncc1`, the activation was -1.92% (inactive).

As for `O=C(NNC(=O)c1csc(-c2cccnc2)n1)Nc1ccc(Cl)cc1`, the activation was -2.54% (inactive).

In the case of `O=C1c2ccccc2C(c2nc3ccccc3[nH]2)N1c1ccccc1` (stereo not given), the activation is 5.38% (inactive).

Regarding `COc1ccc(-c2cc(C3CCN(c4ncccc4[N+](=O)[O-])CC3)[nH]n2)cc1`, the activation is -1.82% (inactive).

With `Nc1ncnc2c1ncn2[C@@H]1O[C@H](C(=O)N[C@@H](CCc2ccccc2)C(=O)NCC(=O)N2CCOCC2)[C@@H](O)[C@H]1O`, the activation was 1.87% (inactive).

In the case of `COc1cc(NC(=O)C2CCCN(S(=O)(=O)c3ccc(C(C)(C)C)cc3)C2)cc(OC)c1` (stereo not given), the activation was 4.12% (inactive).

On to `C=CCOC/C=C/C#CCN(CC=C)Cc1ccc(OC)cc1OC`, for which the activation is 5.3% (inactive).

For `CCOc1ccc(-n2c(SCC(=O)Nc3cc(C)c(NC(=O)c4ccccc4)cc3OC)nnc2-c2cccc(Cl)c2)cc1`, the activation was -2.83% (inactive).

As for `CC(C)c1cc(C(N)=O)c(NC(=O)c2cccc(COc3ccc(Br)cc3)c2)s1`, the activation is 16.6% (active).

In the case of `CC1(c2nnc(-c3ccncc3)o2)CC(c2cccnc2)=NO1` (stereo not given), the activation was 3.68% (inactive).

On to `CCOc1ccc(OCc2cccc(C(=O)N(CC)CC)c2)cc1`, for which the activation is 15.3% (active).

For `Cc1c(C(C)c2ccccc2O)[nH]c2ccccc12` (stereo not given), the activation was 2.99% (inactive).

For `CN(C)C(CNC(=O)c1cc2ccccc2o1)c1ccccc1` (stereo not given), the activation is 0.25% (inactive).

Take `Cc1ccc(/C=N/NC(=O)COc2ccccc2-c2ccccc2)cc1`: the activation was -6.53% (inactive).

As to `O=C(CSc1nc2c(c(=O)[nH]1)CCCC2)N1CCCCC1`, the activation is -4.02% (inactive).

As for `CS(=O)(=O)Nc1ccc(C(=O)N2CCCC2)cc1`, the activation is -0.04% (inactive).

In the case of `COc1cccc(-c2nc3cc(C)ccc3o2)c1`, the activation was 17.6% (active).

In the case of `Oc1cccc2ccc(/C=C/c3ccc(Br)s3)nc12`, the activation was 20.9% (active).

Consider `O=C(c1cnn(-c2ccc(Cl)cc2)c1)c1ccccc1O`, for which the activation is 18.6% (active).

In the case of `CC(C)Cn1c(SCC(=O)Nc2ccc(Cl)cc2F)nc(O)cc1=O`, the activation is -0.64% (inactive).

For the compound `COc1cc(CN2CCNC(=O)C2CC(=O)NCCc2ncccc2C)cc(OC)c1` (stereo not given), the activation was -1.06% (inactive).

Regarding `COC(=O)[C@@]12CCCCC=C1N(CCc1ccc(Cl)cc1)C(=O)[C@H]2CC(=O)NCc1ccc(OC)c(OC)c1`, the activation is -3.28% (inactive).

Turning to `O=C(NC1CCCC1)c1cc(-c2ccccc2)on1`, the activation was 36.2% (active).

Turning to `CCOC(=O)[C@]12CCCC=C1N(CCCOC)C(=O)[C@@H]2CC(=O)N1CCOCC1`, the activation is 0.45% (inactive).

As to `CCOc1ccc(Oc2c(Cl)cnn(-c3ccc(C)cc3)c2=O)cc1`, the activation is 1.52% (inactive).

As to `O=C(CN1CCc2cc3c(cc2C1)OCCCO3)Nc1ccccc1`, the activation was -3.88% (inactive).

`COC(=O)c1cccc(Cn2ccc3ccc(-c4ccc5ccn(C(=O)C6CCCCC6)c5c4)cc32)c1`: the activation is 3.04% (inactive).

With `CC(c1ccc(N)cc1)c1cn(C)c2ccccc12` (stereo not given), the activation was -1.36% (inactive).

As for `CC(C)CC(=O)N1CCC(O)(CS(=O)(=O)Cc2ccccc2)CC1`, the activation was -2.29% (inactive).

With `C=CCN1[C@@H](Cc2ccccc2)COc2cccc(N3CCSCC3)c2S1(=O)=O`, the activation was 3.43% (inactive).

Regarding `COC(=O)[C@H](CC(C)C)NS(=O)(=O)c1c(F)cccc1F`, the activation was -0.44% (inactive).

For `Cc1ccccc1CC1(CO)CCCN(C(=O)c2cc(-c3ccccc3)no2)C1` (stereo not given), the activation was -2.47% (inactive).

As to `COc1ccc(-c2cn3ccsc3n2)cc1`, the activation is 14.1% (active).

With `CC1CC(C)CN(CCCNC(=O)c2csc3c2CCCCC3)C1` (stereo not given), the activation was 1.68% (inactive).

For `Cc1ccc(C)c(NC(=O)CCC(=O)N/N=C2/CC(=O)CC(C)(C)C2)c1`, the activation was -0.63% (inactive).

As to `CC(C)(C)NS(=O)(=O)c1ccc(NC(=O)C2CCCO2)cc1` (stereo not given), the activation is -2.61% (inactive).

As to `CCOC(=O)C1CSCCS(=O)(=O)N1Cc1ccc(Cl)cc1` (stereo not given), the activation is -2.53% (inactive).

Regarding `O=C(O)c1ccc(N=NN2CCOCC2)cc1`, the activation is 10.6% (active).

For the compound `CC(=O)Nc1ccc(NC(=S)NC(=O)c2ccc([N+](=O)[O-])c(C)c2)cc1`, the activation is -2.56% (inactive).

Turning to `Cc1cccc(NC(=O)c2cccc(C(=O)Nc3cccc(C)c3C)n2)c1C`, the activation is -1.93% (inactive).
